Source: PubChem BioAssay (NCATS)
Records with an inconclusive call do not appear. Activity calls are given as the source filed them. Unless noted, calls follow the shape of the dose curve; as a rule, active = well fitted curve in the direction sought with a large enough effect; inconclusive = small, poorly fitted or top-dose-only effect, or another doubt; inactive = no such curve, though single readings can be large; an effect the other way counts as inactive or inconclusive.

Experiments:
[1] = Cell Viability - LYMP2-006 (AID 978); also: series mostly up to about 92 µM; % is scaled to controls: 0 for no effect and ±100 for the full control effect; nearly all actives have a fitted effect of over 60% in size
How it was run: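 In this cytotoxicity screen, the human lymphoblastoid line grew in complete medium with test compounds for 24 hr at 37 C. Cellular ATP served as the viability signal.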

[2] = Cell Viability - LYMP2-007 (AID 979);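 also: cells exposed to compound for 24 h before reading; 0% = DMSO only and the negative end = 92 µM tetraoctylammonium bromide; nearly all actives have a fitted effect of over 60% in size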
How it was run: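 Human lymphoblastoid cells (2500/well) were plated in complete medium, incubated 5 hr at 37 C, then exposed to compounds for 24 hr at 37 C. Intracellular ATP was read by CellTiter-Glo luminescence after 30 min at room temperature; AC50 from Hill fits.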

[3] = Cell Viability - LYMP2-008 (AID 980); also: % is scaled to controls: 0 for no effect and ±100 for the full control effect; nearly all actives have a fitted effect of over 60% in size
How it was run: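 Human lymphoblastoid cells (2500/well) were plated, held 5 hr at 37 C, then exposed to compounds for 24 hr at 37 C in complete medium. Intracellular ATP was read by CellTiter-Glo luminescence; AC50 from Hill-fitted concentration-response.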

[4] = Cell Viability - LYMP2-010 (AID 981); also: % is scaled to controls: 0 for no effect and ±100 for the full control effect; nearly all actives have a fitted effect of over 55% in size
How it was run: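 Human lymphoblastoid LYMP2-010 cells (2500/well) were preincubated 5 hr at 37 C, then exposed to compounds for 24 hr at 37 C in complete medium. Intracellular ATP was measured by CellTiter-Glo luminescence after 30 min at room temperature; AC50 from Hill-fitted concentration-response.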

[5] = Cell Viability - LYMP2-012 (AID 982);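 also: cellular ATP by luciferase luminescence where a drop means cytotoxicity; cells exposed to compound for one day before reading; 0% = DMSO only and full loss = 92 µM tetraoctylammonium bromide; nearly all actives have a fitted effect of over 55% in size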
[6] = Cell Viability - LYMP2-014 (AID 983);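 also: series mostly up to about 92 µM; plate controls were DMSO only for no effect and 92 µM tetraoctylammonium bromide for full effect; nearly all actives have a fitted effect of over 50% in size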
How it was run: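 Human lymphoblastoid cells (2500/well) were pre-incubated 5 hr at 37 C, then exposed to compounds in complete medium for 24 hr at 37 C. Intracellular ATP was read by CellTiter-Glo luminescence after 30 min at room temperature; AC50 from Hill fits.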

[7] = Cell Viability - LYMP2-016 (AID 984); also: % is scaled to controls: 0 for no effect and ±100 for the full control effect; nearly all actives have a fitted effect of over 55% in size
How it was run: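 Concentration-dependent ATP depletion measured in LYMP2-016 lymphoblastoid cells, 24 h, 37 C; luciferase-based luminescent detection; Hill-equation AC50.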

[8] = Cell Viability - LYMP2-018 (AID 985);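 also: compound exposure lasted 24 hr at 37 °C; plate controls were DMSO only for no effect and tetraoctylammonium bromide at 92 µM for full effect; nearly all actives have a fitted effect of over 50% in size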
How it was run: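 Human lymphoblastoid cells (2500/well) were pre-incubated 5 hr at 37 C, then exposed to compounds for 24 hr at 37 C in complete medium. Viability was read as intracellular ATP by CellTiter-Glo luminescence; AC50 values came from Hill-equation fits.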

[9] = Cell Viability - LYMP2-020 (AID 986);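 also: series mostly up to about 92 µM; plate controls were DMSO only for no effect and tetraoctylammonium bromide at 92 µM for full effect; nearly all actives have a fitted effect of over 55% in size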
How it was run: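 Human lymphoblastoid cells, 2500/well, were pre-incubated 5 hr at 37 C, then exposed to compounds for 24 hr at 37 C in complete medium. Intracellular ATP was read by CellTiter-Glo luminescence, and AC50 was derived by Hill fitting of concentration-response data.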

[10] = Cell Viability - LYMP2-022 (AID 987)
How it was run: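 Human lymphoblastoid cells, 2500/well, preincubated 5 hr at 37 C, then exposed to compounds over a concentration range for 24 hr at 37 C in complete medium. Viability read as intracellular ATP by CellTiter-Glo luminescence after 30 min at room temperature; AC50 from Hill fits.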

[11] = Cell Viability - LYMP2-024 (AID 988);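 also: plate controls were DMSO only for no effect and 92 µM tetraoctylammonium bromide for full effect; nearly all actives have a fitted effect of over 60% in size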
How it was run: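 Human lymphoblastoid cells (2500/well) in complete medium were preincubated 5 hr at 37 C, then exposed to compounds for 24 hr at 37 C. Intracellular ATP was read by CellTiter-Glo luminescence; AC50 from Hill-equation fits of concentration-response data.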

[12] = Cell Viability - LYMP2-026 (AID 989); also: % is scaled to controls: 0 for no effect and ±100 for the full control effect; nearly all actives have a fitted effect of over 50% in size
How it was run: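 Human lymphoblastoid cells (2500/well) in complete medium were preincubated 5 hr at 37 C, then exposed to compounds for 24 hr at 37 C. Cellular ATP was read by CellTiter-Glo luminescence; AC50 from Hill-equation fits of concentration-response data.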

[13] = Cell Viability - LYMP1-002 - Assay at 24 hr (AID 993); also: % is scaled to controls: 0 for no effect and ±100 for the full control effect
How it was run: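 Human lymphoblastoid LYMP1-002 cells, 2500/well in complete medium, were treated with compounds for 24 h at 37 C; intracellular ATP was read by CellTiter-Glo luminescence. AC50 values came from Hill-equation fits of qHTS concentration-response data.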

[14] = biological target: Androgen receptor (Homo sapiens) (UniProt P10275); assay: qHTS assay for small molecule agonists of androgen receptor signaling (AID 588515; active = well fitted curve in the direction sought with a large enough effect in the signal ratio, with a control signal flat; the % refers to the signal ratio; also: % is scaled to controls: 0 for no effect and ±100 for the full control effect); settings: AR-UAS-bla HEK293, beta-lactamase ratio, agonist 16 h; stronger effect = higher value
How it was run: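 EC50 and efficacy came from Hill fits of titrations (up to 92 uM) normalized to 30 nM R1881 as 100% and DMSO as 0%. Compound exposure was 16 h at 37 C on AR-UAS-bla HEK293 cells, with a 405/460/530 nm CCF4 fluorescence read.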

[15] = biological target: Glucocorticoid receptor (Homo sapiens) (UniProt P04150); assay: qHTS assay for small molecule agonists of glucocorticoid receptor signaling (AID 588532; active = well fitted curve in the direction sought with a large enough effect in the signal ratio, with a control signal flat; the % refers to the signal ratio;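 also: 100% = dexamethasone at 0.1 µM and 0% = DMSO only wells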); settings: HeLa MMTV-bla, beta-lactamase ratio, agonist, 18 h; stronger effect = higher value; percent of dexamethasone control, DMSO zero
How it was run: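 Using MMTV-bla HeLa cells in medium with 1% stripped FBS and 25 mM HEPES, compounds were titrated and incubated overnight-length (18 h). Beta-lactamase cleavage of CCF4 was quantified by dual-emission fluorescence.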

[16] = biological target: Peroxisome proliferator-activated receptor gamma (Homo sapiens) (UniProt P37231); assay: qHTS assay for small molecule agonists of peroxisome proliferator-activated receptor gamma signaling (AID 588536; active = well fitted curve in the direction sought with a large enough effect in the signal ratio, with a control signal flat, not every such curve was filed as active; the % refers to the signal ratio;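 also: 0% = DMSO basal wells and 100% = rosiglitazone at 2 µM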)
How it was run: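 GeneBLAzer PPAR-gamma-UAS-bla HEK293 cells in 1% charcoal/dextran-treated FBS medium were treated 16 h at 37 C with compounds. Beta-lactamase activity was read by CCF4 ratio (460/530 nm). Response was normalized to 2 uM rosiglitazone (100%) and DMSO, then Hill-fitted for EC50 and efficacy.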

[17] = biological target: Vitamin D3 receptor (Homo sapiens) (UniProt P11473); assay: qHTS assay for small molecule antagonists of vitamin D receptor signaling (AID 588541; calls by dose curve;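 also: receptor activated by calcitriol during compound treatment; series mostly up to about 77 µM; % is scaled to controls: 0 for no effect and ±100 for the full control effect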)
How it was run: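 Antagonist-mode beta-lactamase reporter assay: HEK293T VDR-UAS-bla cells were exposed to titrated compound alongside 1-alpha,25-dihydroxyvitamin D3 at 3 nM final for 16 h. Values were normalized to the 50 nM agonist control and DMSO basal, with IC50 and efficacy from Hill equation fits.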

[18] = biological target: Vitamin D3 receptor (Homo sapiens) (UniProt P11473); assay: qHTS assay for small molecule agonists of vitamin D receptor signaling (AID 588543; calls by dose curve;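 also: 0% = DMSO basal and 100% = reference agonist control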)
How it was run: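 Measured: β-lactamase reporter activity (CCF4, 405 nm excitation, 460/530 nm emission) in HEK293T VDR-UAS-bla cells after 16 h compound exposure at 37 °C. Normalization against 50 nM 1α,25-dihydroxyvitamin D3 and DMSO; Hill-fit EC50.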

[19] = qHTS assay for small molecule antagonists of retinoid X receptor alpha signaling (AID 588546; active = well fitted inhibition curve with a large enough effect in the signal ratio, with a control signal flat, not every such curve was filed as active; the % refers to the signal ratio;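 also: cells stimulated with 9-cis-retinoic acid as agonist; % is scaled to controls: 0 for no effect and ±100 for the full control effect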); settings: HEK293T RXRa-UAS-bla, beta-lactamase ratio, antagonist mode; measured here: W530 green channel, cytotoxicity proxy
How it was run: (§1)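 Beta-lactamase reporter inhibition, read as CCF4 fluorescence ratio (ex 405, em 460/530 nm) after 2 h at RT. HEK293T UAS-bla cells, 2500/well, were stimulated with 9-cis-RA at 500 or 100 nM final alongside test compound for 18 h at 37 C.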

[20] = biological target: Retinoic acid receptor RXR-alpha (Homo sapiens) (UniProt P19793); assay: as above; settings: HEK293T RXRa-UAS-bla, beta-lactamase ratio, antagonist mode
How it was run: as §1

[21] = biological target: Thyroid hormone receptor beta (Homo sapiens) (UniProt P10828); assay: qHTS assay for small molecule antagonists of thyroid hormone receptor beta signaling (AID 588547; active = well fitted inhibition curve with a large enough effect in the signal ratio, with a control signal flat, not every such curve was filed as active; the % refers to the signal ratio); settings: TR-UAS-bla HEK293, beta-lactamase ratio, antagonist mode, 18 h
How it was run: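 Inhibition of T3-driven (0.4nM final) beta-lactamase reporter activity was measured over 0.59 nM to 92 uM compound after 18 h at 37 C. The cells were GripTite HEK293 TR-UAS-bla in charcoal/dextran-stripped serum, with CCF4 ratio read-out and IC50 from Hill fits.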

[22] = biological target: Voltage-gated inwardly rectifying potassium channel KCNH2 (Homo sapiens) (UniProt Q12809); assay: qHTS Assay for Small Molecule Inhibitors of the Human hERG Channel Activity (AID 588834);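 also: top concentration of the series differs between compounds; % is scaled to controls: 0 for no effect and ±100 for the full control effect; lower thallium flux fluorescence means stronger hERG block; nearly all actives have a fitted effect of over 50% in size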
How it was run: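 Blockade is seen as reduced FluxOR thallium-flux fluorescence in U2OS cells expressing hERG from a BacMam construct, in Opti-MEM with 2% FCS. Concentration-response data fitted to the Hill equation for AC50.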

[23] = qHTS assay for small molecule activators of the p53 signaling pathway (AID 651743; active = well fitted activation curve with a large enough effect in the signal ratio, not every such curve was filed as active; the % refers to the signal ratio; also: series mostly up to about 92 µM; % of control where 0% means no effect); settings: HCT-116 p53RE-bla, beta-lactamase FRET ratio, 16 h; activation: stronger effect = higher value
How it was run: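 Screen for p53 pathway agonists uses stably transfected p53RE-bla HCT-116 cells, 4,000 per well, treated 16 h at 37 C with compounds in DMSO.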

Chain of Vitamin D3 receptor (Homo sapiens) (P11473 whole entry, looked up): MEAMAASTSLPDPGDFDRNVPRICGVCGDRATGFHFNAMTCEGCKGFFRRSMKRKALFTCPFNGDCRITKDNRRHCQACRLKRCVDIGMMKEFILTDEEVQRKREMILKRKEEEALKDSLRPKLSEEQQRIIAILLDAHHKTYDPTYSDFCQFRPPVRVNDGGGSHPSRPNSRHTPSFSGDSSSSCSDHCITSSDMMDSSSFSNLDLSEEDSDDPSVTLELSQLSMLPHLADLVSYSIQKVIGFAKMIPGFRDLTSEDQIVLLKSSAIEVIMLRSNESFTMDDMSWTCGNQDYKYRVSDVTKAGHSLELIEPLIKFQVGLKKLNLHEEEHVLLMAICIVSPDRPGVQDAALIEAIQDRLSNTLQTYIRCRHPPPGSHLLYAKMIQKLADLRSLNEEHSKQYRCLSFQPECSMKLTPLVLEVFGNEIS
Chain of Voltage-gated inwardly rectifying potassium channel KCNH2 (Homo sapiens) (Q12809 whole entry, looked up): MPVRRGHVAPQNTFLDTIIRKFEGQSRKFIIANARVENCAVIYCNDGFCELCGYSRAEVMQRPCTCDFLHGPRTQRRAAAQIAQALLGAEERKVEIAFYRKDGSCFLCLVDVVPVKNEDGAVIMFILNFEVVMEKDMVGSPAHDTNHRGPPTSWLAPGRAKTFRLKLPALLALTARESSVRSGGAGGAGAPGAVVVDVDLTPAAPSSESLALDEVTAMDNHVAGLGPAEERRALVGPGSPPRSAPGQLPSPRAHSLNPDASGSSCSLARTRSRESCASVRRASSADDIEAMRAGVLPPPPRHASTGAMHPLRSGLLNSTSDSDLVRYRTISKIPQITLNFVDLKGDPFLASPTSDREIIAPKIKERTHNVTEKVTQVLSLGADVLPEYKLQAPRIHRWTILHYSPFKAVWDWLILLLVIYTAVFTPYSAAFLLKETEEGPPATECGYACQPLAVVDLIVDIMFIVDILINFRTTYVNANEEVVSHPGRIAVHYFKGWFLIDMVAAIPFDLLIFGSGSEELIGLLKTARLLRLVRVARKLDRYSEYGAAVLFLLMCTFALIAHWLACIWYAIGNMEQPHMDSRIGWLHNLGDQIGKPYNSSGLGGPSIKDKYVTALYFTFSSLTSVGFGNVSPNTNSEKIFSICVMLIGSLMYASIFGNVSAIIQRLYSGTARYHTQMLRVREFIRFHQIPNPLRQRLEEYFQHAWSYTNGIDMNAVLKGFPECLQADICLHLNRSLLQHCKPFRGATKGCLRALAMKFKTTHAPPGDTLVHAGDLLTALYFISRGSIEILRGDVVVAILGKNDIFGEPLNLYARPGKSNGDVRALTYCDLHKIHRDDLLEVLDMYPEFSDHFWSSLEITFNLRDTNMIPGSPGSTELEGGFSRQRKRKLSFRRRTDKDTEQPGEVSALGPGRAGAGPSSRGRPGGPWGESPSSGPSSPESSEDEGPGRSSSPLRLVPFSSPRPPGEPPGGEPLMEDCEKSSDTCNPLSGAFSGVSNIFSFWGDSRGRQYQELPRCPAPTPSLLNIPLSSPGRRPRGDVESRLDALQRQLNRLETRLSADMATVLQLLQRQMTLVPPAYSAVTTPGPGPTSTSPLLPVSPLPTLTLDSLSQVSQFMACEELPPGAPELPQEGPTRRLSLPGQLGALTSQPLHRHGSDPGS
Chain of Glucocorticoid receptor (Homo sapiens) (P04150 whole entry, looked up): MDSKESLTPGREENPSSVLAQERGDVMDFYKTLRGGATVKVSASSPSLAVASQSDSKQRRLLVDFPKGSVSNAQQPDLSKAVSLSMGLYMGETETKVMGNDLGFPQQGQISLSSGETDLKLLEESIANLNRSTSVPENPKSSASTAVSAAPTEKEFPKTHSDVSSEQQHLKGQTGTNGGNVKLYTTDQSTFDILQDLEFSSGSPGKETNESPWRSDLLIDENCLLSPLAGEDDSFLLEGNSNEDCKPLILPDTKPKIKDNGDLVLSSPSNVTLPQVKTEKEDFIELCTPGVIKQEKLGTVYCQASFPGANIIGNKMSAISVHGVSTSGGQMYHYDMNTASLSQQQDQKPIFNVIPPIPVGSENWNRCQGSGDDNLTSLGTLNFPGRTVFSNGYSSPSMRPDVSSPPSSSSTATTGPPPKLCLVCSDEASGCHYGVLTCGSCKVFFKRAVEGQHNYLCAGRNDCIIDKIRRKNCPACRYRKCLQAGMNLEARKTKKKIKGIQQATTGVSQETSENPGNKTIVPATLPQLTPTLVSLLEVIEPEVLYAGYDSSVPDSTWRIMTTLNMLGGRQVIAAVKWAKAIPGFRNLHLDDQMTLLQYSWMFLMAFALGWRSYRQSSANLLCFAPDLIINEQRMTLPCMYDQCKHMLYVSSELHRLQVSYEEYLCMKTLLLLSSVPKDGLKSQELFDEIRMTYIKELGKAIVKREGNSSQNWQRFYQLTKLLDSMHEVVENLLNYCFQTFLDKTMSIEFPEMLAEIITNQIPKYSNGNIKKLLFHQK
Chain of Retinoic acid receptor RXR-alpha (Homo sapiens) (P19793 whole entry, looked up): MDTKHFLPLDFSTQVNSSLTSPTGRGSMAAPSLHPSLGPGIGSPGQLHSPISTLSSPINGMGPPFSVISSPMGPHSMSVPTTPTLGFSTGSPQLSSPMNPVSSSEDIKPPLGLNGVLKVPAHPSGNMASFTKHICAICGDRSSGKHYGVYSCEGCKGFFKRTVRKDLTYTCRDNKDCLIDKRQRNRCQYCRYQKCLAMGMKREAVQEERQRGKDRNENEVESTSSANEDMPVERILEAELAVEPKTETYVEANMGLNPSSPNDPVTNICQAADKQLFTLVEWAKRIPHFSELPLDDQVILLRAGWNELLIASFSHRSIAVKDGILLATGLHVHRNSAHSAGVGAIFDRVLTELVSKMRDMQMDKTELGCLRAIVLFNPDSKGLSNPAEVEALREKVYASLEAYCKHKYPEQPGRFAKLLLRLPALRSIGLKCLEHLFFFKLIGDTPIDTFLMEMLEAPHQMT
Chain of Peroxisome proliferator-activated receptor gamma (Homo sapiens) (P37231 whole entry, looked up): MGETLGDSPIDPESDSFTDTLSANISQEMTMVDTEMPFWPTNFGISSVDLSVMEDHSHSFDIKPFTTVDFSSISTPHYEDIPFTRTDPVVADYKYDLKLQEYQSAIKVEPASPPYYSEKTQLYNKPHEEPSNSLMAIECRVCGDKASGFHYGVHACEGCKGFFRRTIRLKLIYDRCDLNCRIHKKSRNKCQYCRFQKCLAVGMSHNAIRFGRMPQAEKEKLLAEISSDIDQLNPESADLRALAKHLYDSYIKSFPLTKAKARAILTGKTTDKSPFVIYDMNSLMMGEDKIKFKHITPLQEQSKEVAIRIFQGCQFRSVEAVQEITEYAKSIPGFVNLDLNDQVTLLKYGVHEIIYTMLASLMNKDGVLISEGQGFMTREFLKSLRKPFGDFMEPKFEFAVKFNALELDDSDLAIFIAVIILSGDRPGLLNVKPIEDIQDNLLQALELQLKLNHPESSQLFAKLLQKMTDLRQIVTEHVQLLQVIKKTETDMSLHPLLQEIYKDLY
Chain of Thyroid hormone receptor beta (Homo sapiens) (P10828 whole entry, looked up): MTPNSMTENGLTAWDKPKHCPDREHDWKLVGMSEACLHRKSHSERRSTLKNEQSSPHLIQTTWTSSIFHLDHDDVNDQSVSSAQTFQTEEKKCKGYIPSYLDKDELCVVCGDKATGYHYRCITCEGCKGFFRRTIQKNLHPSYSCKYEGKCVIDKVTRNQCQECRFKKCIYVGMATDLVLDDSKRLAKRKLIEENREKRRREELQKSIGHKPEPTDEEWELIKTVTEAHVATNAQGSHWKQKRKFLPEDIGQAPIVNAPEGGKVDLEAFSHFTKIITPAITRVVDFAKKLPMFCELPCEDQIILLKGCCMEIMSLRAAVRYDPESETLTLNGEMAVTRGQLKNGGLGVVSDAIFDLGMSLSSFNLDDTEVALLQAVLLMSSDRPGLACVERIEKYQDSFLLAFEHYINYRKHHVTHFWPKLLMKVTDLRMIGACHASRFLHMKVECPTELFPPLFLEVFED
Chain of Androgen receptor (Homo sapiens) (P10275 whole entry, looked up): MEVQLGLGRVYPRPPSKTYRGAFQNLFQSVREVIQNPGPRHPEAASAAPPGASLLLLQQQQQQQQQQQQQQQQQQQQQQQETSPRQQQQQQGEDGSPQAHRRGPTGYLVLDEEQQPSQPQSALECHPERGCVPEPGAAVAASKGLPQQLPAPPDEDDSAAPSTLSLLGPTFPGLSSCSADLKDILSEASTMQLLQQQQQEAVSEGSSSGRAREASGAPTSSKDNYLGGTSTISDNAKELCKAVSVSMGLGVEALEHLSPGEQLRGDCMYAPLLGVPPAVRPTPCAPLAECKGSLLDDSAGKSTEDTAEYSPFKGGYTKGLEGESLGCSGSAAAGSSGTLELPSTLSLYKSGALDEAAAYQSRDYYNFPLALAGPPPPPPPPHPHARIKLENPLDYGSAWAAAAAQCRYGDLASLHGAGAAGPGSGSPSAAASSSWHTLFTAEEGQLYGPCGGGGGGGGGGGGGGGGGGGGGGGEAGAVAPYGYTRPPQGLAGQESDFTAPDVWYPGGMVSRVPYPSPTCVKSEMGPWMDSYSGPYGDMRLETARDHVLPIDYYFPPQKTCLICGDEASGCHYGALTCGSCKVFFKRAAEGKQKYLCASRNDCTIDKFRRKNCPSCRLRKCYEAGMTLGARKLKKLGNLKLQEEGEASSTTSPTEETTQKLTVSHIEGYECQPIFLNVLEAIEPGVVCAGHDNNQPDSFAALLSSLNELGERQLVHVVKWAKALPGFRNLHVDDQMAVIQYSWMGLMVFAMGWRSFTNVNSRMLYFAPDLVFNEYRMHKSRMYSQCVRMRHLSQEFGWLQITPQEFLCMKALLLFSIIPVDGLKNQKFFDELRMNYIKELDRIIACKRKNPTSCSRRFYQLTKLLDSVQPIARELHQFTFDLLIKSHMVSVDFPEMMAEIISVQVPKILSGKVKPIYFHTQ

COC1=CC(=O)OC(CCc2ccccc2)C1 (stereo not drawn)
inactive: Potency [1] | Potency [2] | Potency [3] | Potency [4] | Potency [5] | Potency [6] | Potency [7] | Potency [8] | Potency [9] | Potency [10] | Potency [11] | Potency [12] | Potency [13] | activation [14] -22.1% | activation [15] -4.92% | outcome [16] | outcome [17] | outcome [18] | max response [20] 14.2% | activity change % (negative = inhibition) [21] 3.59% | Potency [22] | activation [23] -2.49%
-2.34%: max response [19]
